Consider 54 compounds from PubChem BioAssay AID1117362 (Southern Research Institute, 2015).

The whole screen tested about 3,600 compounds, of which about 100 (2.8%) were called active. Not all results are given here. Values without a mark were called inactive.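 The calls were made as follows: active = inhibition above 30% at one or more concentrations, seen consistently on every test date; inconclusive = results that disagree between repeat test dates; inactive = the rest.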

For orientation: inhibition means the relative decrease from the control value, in per cent.

The nature of the assay: biotin-GST/anti-GST TR-FRET signal inhibitors, dose response, artefact control for Vif-APOBEC3G degradation inhibitor project, biochemical (AID 1117362).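 Also: biotinylated GST protein used in place of GST-Vif 1-94 and biotin-A3G peptide; detects fluorescence quenchers or blockers of GST binding to anti-GST antibody.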 The note with it: TR-FRET counter screen; series mostly up to 100 µM; inhibition: at the top concentration.
With `Cc1cc(C(=O)CCl)c(C)n1-c1c(C)n(C)n(-c2ccccc2)c1=O`, the “inhibition” value is 3.61%. With `Cc1oc(-c2ccc(Cl)cc2)cc1-c1nn2c(-c3ccoc3C)nnc2s1`, the “inhibition” value was 11.2%. As for `CCc1c(C)sc(NC(=O)c2cc(-c3ccco3)on2)c1C#N`, the “inhibition” value was 1.8%.

Consider `COC(=O)C(C)Sc1nnc(Cc2cc(=O)[nH]c(=O)[nH]2)n1-c1cc(C)ccc1C` (centres undefined), for which the “inhibition” value is 0.66%.

As for `CSc1nc(NCCOCCO)c2sc3nc(-c4ccco4)c4c(c3c2n1)CCC4`, the “inhibition” value is 6.36%. Turning to `O=[N+]([O-])c1cc(CN2CCOCC2)c2cccnc2c1O`, the “inhibition” value was 17.9%. Regarding `C(=C\c1ccco1)/C=N/n1cnnc1`, the “inhibition” value was -4.46%.

Take `C=C(C)C(=O)Nc1cccc(C2=NOC3(C2)C[C@@H](C(N)=O)N(C(=O)CC(c2ccccc2)c2ccccc2)C3)c1` (some centres undefined): the “inhibition” value was -2.21%. To `Cc1nn(-c2ccccc2)c2sc(C(=O)N3CCc4ccccc4C3)cc12` belongs -2.11%; to `O=C(NCCc1c[nH]c2ccccc12)c1ccc(S(=O)(=O)NCc2ccco2)cc1`, -1.73%; to `O=C(Nc1ccccc1)C1=C(O)CC(c2ccco2)CC1=Nc1ccccc1` (centres undefined), -0.44%.

For `CCC(c1nnnn1Cc1ccco1)N(Cc1ccccc1OC)Cc1cc2cc(C)ccc2[nH]c1=O` (centres undefined), the “inhibition” value was -4.56%.

As to `COC(=O)CCCC(=O)Nc1c(F)c(F)c(F)c(F)c1F`, the “inhibition” value is -2.58%.

Consider `O=C1CC(Nc2ccc(N3CCOCC3)cc2)C(=O)N1c1ccccc1F` (centres undefined), for which the “inhibition” value was 4.96%.

As to `CCOc1cccc(CNCCNC(=O)c2nonc2N)c1`, the “inhibition” value is -2.13%. As to `CC1=C(C(=O)Nc2ccccc2F)C(c2ccsc2)C2=C(CC(c3ccccc3)CC2=O)N1` (centres undefined), the “inhibition” value is 4.39%. To `CC(=O)Nc1ccc(NC(=O)C(C)OC(=O)CC23CC4CC(CC(Br)(C4)C2)C3)cc1` (centres undefined) belongs 2.41%; to `Cc1cc2ccccc2n1CCNC(=O)C1CCCCC1`, 22.4%. With `Cn1cccc1C(=O)NC(=O)COC(=O)CC12CC3CC(CC(Br)(C3)C1)C2`, the “inhibition” value was 4.29%. Take `COC(C(=O)C(O)C(C)O)C1Cc2cc3cc(OC4CC(OC5CC(O)C(O)C(C)O5)C(O)C(C)O4)c(C)c(O)c3c(O)c2C(=O)C1OC1CC(OC2CC(OC3CC(O)C(OC)C(C)O3)C(O)C(C)O2)C(O)C(C)O1` (centres undefined): the “inhibition” value is -1.16%. Take `N#CC1=C(N)OC2=C(CCC/C2=C/c2ccoc2)C1c1ccoc1` (centres undefined): the “inhibition” value is 1.5%. With `CC1=C(C#N)C(=O)N(C)C(C)(C)C1` the figure was 3.56%; with `CNC(=O)c1ccccc1NC(=O)c1ccc(C)c(S(=O)(=O)N2CCCCC2)c1`, 3.71%; with `CN1CCc2nc3ccc(Cl)cc3c(-c3ccccc3Cl)c2C1`, 15.3%. Regarding `Cc1ccc(N2C(=O)/C(=C\c3ccco3)SC2=S)cc1`, the “inhibition” value is -2.25%.

For `COc1ccc(-n2c(Cc3cccn3C)nnc2SCC(N)=O)cc1`, the “inhibition” value was 7.71%. For `O=C1NC(c2ccc(Br)cc2)=N/C1=C/c1ccco1`, the “inhibition” value is -4.77%. Turning to `O=C(NC1CCC(C(=O)O)CC1)OCc1ccccc1` (centres undefined), the “inhibition” value was 1.11%.

As for `CCOC(=O)C1CCCN(C(=O)c2ccc(CNc3c(N4CCC(C)CC4)c(=O)c3=O)cc2)C1` (centres undefined), the “inhibition” value was -4.81%. For the compound `CC(/C=N/n1c(-c2ccncc2)n[nH]c1=S)=C\c1ccco1`, the “inhibition” value is 7.56%. To `COc1ccc2c(c1)c(=O)oc1cc(OCC(=O)N3CCC(C)CC3)ccc12` belongs -4.74%. For `CCOC(=O)C1CCN(C(=O)COc2ccc(S(=O)(=O)NC(C)C)cc2)CC1`, the “inhibition” value was -2.82%. As for `Cc1cc(C)nc(N2CCC(C(=O)O)CC2)n1`, the “inhibition” value is 0.27%. `CCc1cc(=O)n2[nH]c(C)c(-c3ccccc3OC)c2n1`: the “inhibition” value is -1.39%. On to `O=C(O)/C(=C/c1ccco1)NC(=O)c1ccccc1`, for which the “inhibition” value is 2.44%. On to `O=C(CSc1nnnn1-c1ccccc1)Nc1ncc2c(n1)CC(c1ccco1)CC2=O` (centres undefined), for which the “inhibition” value is 0.22%. In the case of `COc1ccc(Nc2ccc(OC)cc2)cc1`, the “inhibition” value was 20.4%. To `O=C(Nc1ccccc1N1CCCC1)c1ccc(Br)o1` belongs 5.44%; to `CCc1ccc(CC)c(S(=O)(=O)Nc2ccc(C(=O)O)c(O)c2)c1`, 4.62%. For `CN(CCc1ccccc1)C(=O)c1ccc(NC(=O)Cc2ccc(NC(=O)C3CCN(C(=O)CCc4ccccc4)CC3)cc2)cc1`, the “inhibition” value was -4.37%. On to `O=c1oc(/C=C/c2ccco2)nc2sc3c(c12)CCC3`, for which the “inhibition” value is 1.89%. On to `COc1cccc(CNC(=O)CCNS(=O)(=O)c2cccs2)c1`, for which the “inhibition” value was 2.89%.

Consider `CC(C)CC(=O)Nc1nnc(-c2ccco2)s1`, for which the “inhibition” value was 0.89%. In the case of `CCCCC(=O)NC(=S)Nc1cc(C(=O)O)ccc1Cl`, the “inhibition” value was 2.22%. For `Cc1cc(C(=O)CSc2nnc(-c3ccccc3)n2Cc2ccc3c(c2)OCO3)c(C)n1C`, the “inhibition” value is -0.57%.

In the case of `CCc1ccccc1NC(=O)c1cccc(NC(=O)/C=C/c2ccco2)c1`, the “inhibition” value is -3.66%. Regarding `COc1ccc2[nH]c3c4c(ccc3c2c1)C(=O)C=CC4=O`, the “inhibition” value was 5.16%. For `CC1(C)OC(=O)C(=C2CCCN2)C(=O)O1`, the “inhibition” value was 2.43%.

As for `Cc1ccc(C2SCC(=O)N2Cc2cn3ccsc3n2)o1` (centres undefined), the “inhibition” value is 0.01%. As for `O=C(CCN1C(=O)/C(=C/c2cccs2)SC1=S)NC1=NCCS1`, the “inhibition” value was 3.86%. With `S=c1[nH]nc(COc2ccc3c(c2)OCO3)n1-c1ccccc1`, the “inhibition” value is 4.81%. For `C=CCn1c(COc2ccc(F)cc2)nnc1SCC(=O)NC(=O)NCc1ccco1`, the “inhibition” value is 0.17%. Take `COc1ccc(NC(=O)/C(C#N)=C\c2ccc(Br)o2)cc1`: the “inhibition” value was 9.72%.

In the case of `O=P(O)(CN1CCCCCC1)CN1CCCCCC1`, the “inhibition” value is 2.91%.
